Out of some 65,000 compounds screened, about 640 (0.98%) were called active.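 The calls were made as follows: active = inhibition above a set limit, the mean inhibition across every tested compound plus 3 SD (cut at about 29% in these data); inactive = the rest.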 Shown is part of a subset that was picked to be rich in actives.
biological target: 5-hydroxytryptamine receptor 1E (Homo sapiens) (UniProt P28566); experiment: 5-HT1E receptor antagonists, primary screen, cell-based, HTS (AID 571); settings: CHO 5-HT1E Ga15 NFAT-bla reporter, FRET, antagonist; at 6 µM; hits give high values;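 also: signal is the 460 over 535 nm emission ratio of beta-lactamase substrate; 0% = agonist plus DMSO wells and 100% = wells without agonist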
Sequence (P28566 whole entry, looked up): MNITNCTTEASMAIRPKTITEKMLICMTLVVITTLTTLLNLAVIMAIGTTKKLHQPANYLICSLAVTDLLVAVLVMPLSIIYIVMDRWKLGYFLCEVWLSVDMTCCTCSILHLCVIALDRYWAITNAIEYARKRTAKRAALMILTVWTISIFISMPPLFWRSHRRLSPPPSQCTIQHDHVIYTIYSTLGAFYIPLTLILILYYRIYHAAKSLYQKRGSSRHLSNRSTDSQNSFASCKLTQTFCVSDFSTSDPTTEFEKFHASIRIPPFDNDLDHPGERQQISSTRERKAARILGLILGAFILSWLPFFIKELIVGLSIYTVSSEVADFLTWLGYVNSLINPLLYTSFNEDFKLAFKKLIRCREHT

inhibition, active:
CCCCCCC(=O)N(O)C1CC(=O)N(c2ccccc2)C1=O (stereo not drawn) 29%
CCCOc1ccccc1C1CC(=O)Nc2cc3c(cc21)OCO3 (stereo not drawn) 52.8%
CC[C@]1(O)CC2CN(CCc3c([nH]c4ccccc34)[C@@](C(=O)OC)(c3cc4c(cc3OC)N(C=O)[C@H]3[C@@](O)(C(=O)OC)[C@H](OC(C)=O)[C@]5(CC)C=CCN6CC[C@]43[C@@H]65)C2)C1 (stereo partly drawn) 71.9%
COc1ccc(Nc2cc(C)nc(-n3nc(C)cc3C)n2)cc1 49%
COc1cc(-c2nnc(Cn3cc(C(F)(F)F)ccc3=O)o2)cc(OC)c1OC 29%
COC(=O)c1ccc(CSc2nc3ccccc3c(=O)n2-c2cccc(OC)c2)o1 39.7%
Cc1nn(Cc2ccc(Cl)c(Cl)c2)c(C)c1NC(=O)c1cc(C2CC2)on1 34.3%
CC(=O)c1ccc(Oc2cc(C)nc(-n3nc(C)cc3C)n2)cc1 78.3%
O=C1c2ccccc2-c2ncnc3c(N4CCOCC4)cc(N4CCOCC4)c1c23 38.7%
CCc1nc(Nc2ccc3nccnc3c2)c2oc3ccccc3c2n1 51.6%

inhibition, inactive:
O=C(CNS(=O)(=O)c1cccc(C(F)(F)F)c1)Nc1ccccc1F -3.72%
COc1ccc(S(=O)(=O)NC(CC(=O)NCc2ccccc2OC)c2ccco2)cc1 (stereo not drawn) -1.55%
Cc1cc(NCc2ccco2)n2c(nc3ccccc32)c1C#N 11.1%
COc1ccc(N(CC(=O)NC2CCCCCCC2)S(=O)(=O)c2c(C)nn(C)c2C)cc1 -13.7%
Cc1ccc(C(c2nnnn2C(C)(C)C)N2CCc3ccccc3C2)cc1 (stereo not drawn) -3.9%
Cc1ccc(-n2ncc3c(=O)[nH]cnc32)c(C)c1 13%
O=C(Nc1cc(C(F)(F)F)ccc1Cl)c1cc(C2CC2)on1 -9.73%
Cn1cnc2c1c(=O)n(Cc1c(Cl)cccc1Cl)c(=O)n2C 5.12%
CCN1CCCC1CNc1ncnc2c1[nH]c1ccc(F)cc12 (stereo not drawn) -8.46%
Cc1noc(C)c1S(=O)(=O)NCCc1ccc(S(N)(=O)=O)cc1 -6.61%
Cc1nc2cc(-c3ccc(F)cc3)nn2c(N2CCOCC2)c1C -1.31%
COCCNC(=O)C(C#N)c1nc2ccccc2nc1N1CCN(Cc2ccc3c(c2)OCO3)CC1 (stereo not drawn) 2.9%
COc1ccccc1N1CCN(C(=O)CN(Cc2ccc(Cl)cc2)S(C)(=O)=O)CC1 -2.25%
COc1ccc(-c2c3c(=O)n(C)c(=O)n(C)c3cn2-c2cccc(OC)c2)cc1 6.73%
NC(=O)CSc1oc(-c2cccs2)nc1S(=O)(=O)c1ccccc1 1.39%
O=C(CN1C(=O)CSc2ncccc21)N1CCOCC1 16.6%
Cc1cccc(NC(=O)CSc2nnc(NC(=O)CN3CCOCC3)s2)c1 -3.22%
CCOC(=O)c1sc(NC(=O)CSc2ncccn2)c(C#N)c1C -1.65%
COC(=O)c1c(NC(=O)CSc2nc3c(c(=O)n(C)c(=O)n3C)n2C(C)C)sc(C)c1C -1.61%
Cc1cccc(-n2nc3c(c2NC(=O)c2ccc(Br)o2)CSC3)c1C -0.62%
CCCc1nc2ccccc2c(C(=O)OCc2nnc(-c3cc(OC)c(OC)c(OC)c3)o2)c1CC 23%
O=C1CCCN1CCCNc1ncnc2c1[nH]c1ccccc12 4.24%
CCC1(C)Cc2c(sc3nc4n(c(=O)c23)CCCS4)CO1 (stereo not drawn) 7.47%
COc1cc(OC)c(C(=O)Nc2ccc(N(C)C)cc2)cc1OC -7.5%
CCCCOc1ccc(C(C)(O)CCN2CCOCC2)cc1 (stereo not drawn) 2.45%
CCOC(=O)N1CCC(NC(=O)CN2C(=O)COc3ccc(C(C)(C)C)cc32)CC1 -7.21%
Nc1nonc1-c1nc2ccccc2n1CCC(=O)O 7.28%
CSc1sc(C)cc1C1C(C#N)=C(N)N(c2cccnc2)C2=C1C(=O)CCC2 (stereo not drawn) 24.6%
CCOC(=O)N1CCC(NC(=O)Cc2cn(C)c3ccccc23)CC1 -14.8%
COC(=O)c1ccc(NC(=O)CN(c2ccc(C)cc2)S(=O)(=O)c2c(C)n[nH]c2C)cc1 3.08%
COCC(C)n1c(SCc2ccc(C(=O)OC)o2)nc2ccccc2c1=O (stereo not drawn) 24.9%
CCOc1cc(-c2noc(CCC(=O)N3CCOCC3)n2)ccc1OC 8.36%
O=C(Cn1c(=S)nc2ccccn21)N1CCc2ccccc2C1 -1.67%
C[C@H](NC(=O)OC(C)(C)C)c1nnc(SCC(N)=O)o1 -6.77%
NC(=O)C1(N2CCCCC2)CCN(C(=O)c2ccc(C#Cc3ccccc3)o2)CC1 2.52%
COCCOC(=O)C1=C(C)NC(=O)CC1c1cc2c(cc1Br)OCO2 (stereo not drawn) -1.17%
CCOc1ccccc1C1CC(c2ccc(Cl)cc2)Nc2nc(N)nn21 (stereo not drawn) 4.62%
O=C(Cn1nnc2ccccc2c1=O)Nc1cc(C(F)(F)F)ccc1N1CCOCC1 5.96%
CCn1c2c(c3ccc(OC)cc31)CCCC2=O 4.52%
O=C(CN1CCN(S(=O)(=O)/C=C/c2ccccc2)CC1)NC(=O)NCc1ccco1 4.51%
O=C(CCSCCc1ccccn1)Nc1nccs1 -8.42%
CCn1c(=O)cc(OCC(=O)NCCCN2CCN(c3cccc(Cl)c3)CC2)c2ccccc21 -1.38%
CCCn1c(C(O)c2ccc(OCC)cc2)nc2ccccc21 (stereo not drawn) -10.8%
Nc1ccc(-c2nnc(-c3ccc(-c4ccccc4)cc3)o2)cc1 -0.45%
CC(=O)NC(C)(C)C1CC=C(C)/C(=N\O)C1 (stereo not drawn) 6.93%
CC1CCCC(NC(=O)CSc2nccn2C)C1C (stereo not drawn) 2.04%
Cc1ccc(NC(=O)N2CCC(C(=O)NCc3ccc(F)cc3)CC2)cc1 -1.42%
CCCCNC(=O)CSc1nccn1Cc1ccccc1 3.33%
Cc1cc(C)n2nc(C(=O)Oc3ccc4c(c3)OCO4)nc2n1 -5.31%
CCC(C)(C)n1nnnc1C(c1cccs1)N1CCN(c2nc3ccccc3s2)CC1 (stereo not drawn) 3.71%
COc1ccc(N=Cc2c(O)[nH]c3ccccc23)cc1OC -3.2%
O=C(NCc1ccco1)c1cccn2c(=O)c3cc(Br)ccc3nc12 11.4%
Cc1ccc(SCc2cc(=O)[nH]c(N3CCCCC3)n2)cc1 2.38%

Reference: PubChem BioAssay AID571 (The Scripps Research Institute Molecular Screening Center, 2007)
